target: T1, GST-Co-NF-kB (Capsaspora owczarzaki, UniProt F1ARL5 200-546); assay: protein-binding microarray (PBM); PBM: ~300 nM protein, 6 mM HEPES pH 7.8, 80 mM KCl, 0.5 mM EDTA, 0.5 mM EGTA, 6% glycerol, 35 ng/ul poly-dIdC, 1% milk, 1 h, room temperature; Ap Aiptasia and Nv Nematostella (sea anemones) / Co Capsaspora / Aq Amphimedon (sponge) / Dm Drosophila / Hu human; RHD is the Rel homology domain; high values mean tight binding; settings: dsDNA, one strand shown
T1 sequence: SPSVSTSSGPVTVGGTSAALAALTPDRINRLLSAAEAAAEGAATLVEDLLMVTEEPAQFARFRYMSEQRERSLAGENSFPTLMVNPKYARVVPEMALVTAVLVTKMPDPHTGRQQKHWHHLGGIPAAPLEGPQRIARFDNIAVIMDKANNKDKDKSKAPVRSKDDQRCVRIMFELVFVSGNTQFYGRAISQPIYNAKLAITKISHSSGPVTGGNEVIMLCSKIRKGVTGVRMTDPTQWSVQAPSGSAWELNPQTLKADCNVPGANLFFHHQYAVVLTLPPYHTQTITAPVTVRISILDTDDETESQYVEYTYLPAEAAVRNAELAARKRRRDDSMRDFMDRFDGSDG

Row | Sequence | binding signal [z-score]
1 | CCGATTAACATCAAAATTACCCCTGATGTTAATCGGGTCTTGATTCGCTTGACGCTGCTG | 7.33
2 | CCGATTAACATCAGAAAATCCCCTGATGTTAATCGGGTCTTGATTCGCTTGACGCTGCTG | 4.89
3 | CCGATTAACATCAGAGAATCCCCTGATGTTAATCGGGTCTTGATTCGCTTGACGCTGCTG | 3.37
4 | CCGATTAACATCAGGGGGCAATATGATGTTAATCGGGTCTTGATTCGCTTGACGCTGCTG | 4.37
5 | CCGATTAACATCAAGGGGTTCCCTGATGTTAATCGGGTCTTGATTCGCTTGACGCTGCTG | 2.13
6 | CCGATTAACATCAGGAAGCCCCCTGATGTTAATCGGGTCTTGATTCGCTTGACGCTGCTG | 1.49
7 | CCGATTAACATCAGGGGGTTTCATGATGTTAATCGGGTCTTGATTCGCTTGACGCTGCTG | 2.56
8 | CCGATTAACATCAGGGGAAACCCTGATGTTAATCGGGTCTTGATTCGCTTGACGCTGCTG | 7.22
9 | CCGATTAACATCATAATCCCCCATGATGTTAATCGGGTCTTGATTCGCTTGACGCTGCTG | 6.17
10 | CCGATTAACATCAGGGGGGATAATGATGTTAATCGGGTCTTGATTCGCTTGACGCTGCTG | 7.17
11 | CCGATTAACATCAGGGGTTTCTATGATGTTAATCGGGTCTTGATTCGCTTGACGCTGCTG | 1.76
12 | CCGATTAACATCAATTTCCCCCCTGATGTTAATCGGGTCTTGATTCGCTTGACGCTGCTG | 11.5
13 | CCGATTAACATCAGATACTCCCCTGATGTTAATCGGGTCTTGATTCGCTTGACGCTGCTG | 4.31
14 | CCGATTAACATCAATTTCCCCCATGATGTTAATCGGGTCTTGATTCGCTTGACGCTGCTG | 10.7
15 | CCGATTAACATCAGGGAAAACCCTGATGTTAATCGGGTCTTGATTCGCTTGACGCTGCTG | 3.49
16 | CCGATTAACATCAAAATGTCCCCTGATGTTAATCGGGTCTTGATTCGCTTGACGCTGCTG | 5.57
17 | CCGATTAACATCACCGTTTCCCCTGATGTTAATCGGGTCTTGATTCGCTTGACGCTGCTG | 7.95
18 | CCGATTAACATCAGGGGAACAAATGATGTTAATCGGGTCTTGATTCGCTTGACGCTGCTG | 7.72
19 | CCGATTAACATCAAGGGGGTATCTGATGTTAATCGGGTCTTGATTCGCTTGACGCTGCTG | 3.26
20 | CCGATTAACATCAGAAATTCCCCTGATGTTAATCGGGTCTTGATTCGCTTGACGCTGCTG | 8.74

Row | Sequence | binding signal [z-score]
21 | CCGATTAACATCAAGGGAATTTCTGATGTTAATCGGGTCTTGATTCGCTTGACGCTGCTG | 4.25
22 | CCGATTAACATCAGGGGAATACCTGATGTTAATCGGGTCTTGATTCGCTTGACGCTGCTG | 5.97
23 | CCGATTAACATCAAATTTCCCCCTGATGTTAATCGGGTCTTGATTCGCTTGACGCTGCTG | 12.3
24 | CCGATTAACATCAAAACTCCCCCTGATGTTAATCGGGTCTTGATTCGCTTGACGCTGCTG | 9.22
25 | CCGATTAACATCAGAATCCCCCCTGATGTTAATCGGGTCTTGATTCGCTTGACGCTGCTG | 7.63
26 | CCGATTAACATCAGGGGAGGTAATGATGTTAATCGGGTCTTGATTCGCTTGACGCTGCTG | 3.71
27 | CCGATTAACATCAGGGGGGTTTATGATGTTAATCGGGTCTTGATTCGCTTGACGCTGCTG | 4.39
28 | CCGATTAACATCAAAAATCCCACTGATGTTAATCGGGTCTTGATTCGCTTGACGCTGCTG | 1.65
29 | CCGATTAACATCAACGAATCCCCTGATGTTAATCGGGTCTTGATTCGCTTGACGCTGCTG | 2.93
30 | CCGATTAACATCAAGCAATCCCCTGATGTTAATCGGGTCTTGATTCGCTTGACGCTGCTG | 2.5
31 | CCGATTAACATCAAGGGTATTCCTGATGTTAATCGGGTCTTGATTCGCTTGACGCTGCTG | 1.17
32 | CCGATTAACATCAGGGGAAAAGATGATGTTAATCGGGTCTTGATTCGCTTGACGCTGCTG | 7.74
33 | CCGATTAACATCAGGGGAATGCATGATGTTAATCGGGTCTTGATTCGCTTGACGCTGCTG | 5.53
34 | CCGATTAACATCAGGGAAATCCATGATGTTAATCGGGTCTTGATTCGCTTGACGCTGCTG | 3.28
35 | CCGATTAACATCAGATTTACCCCTGATGTTAATCGGGTCTTGATTCGCTTGACGCTGCTG | 6.39
36 | CCGATTAACATCACCGTTCCCCCTGATGTTAATCGGGTCTTGATTCGCTTGACGCTGCTG | 6.76
37 | CCGATTAACATCAGAATTTCCCATGATGTTAATCGGGTCTTGATTCGCTTGACGCTGCTG | 4.63
38 | CCGATTAACATCAGGGGATTACCTGATGTTAATCGGGTCTTGATTCGCTTGACGCTGCTG | 3.93
39 | CCGATTAACATCAGGGGAAGATATGATGTTAATCGGGTCTTGATTCGCTTGACGCTGCTG | 8.77

target: T2, GST-Dm-Relish (Drosophila melanogaster, UniProt Q94527 99-473); assay: as above; settings: dsDNA, one strand shown
T2 sequence: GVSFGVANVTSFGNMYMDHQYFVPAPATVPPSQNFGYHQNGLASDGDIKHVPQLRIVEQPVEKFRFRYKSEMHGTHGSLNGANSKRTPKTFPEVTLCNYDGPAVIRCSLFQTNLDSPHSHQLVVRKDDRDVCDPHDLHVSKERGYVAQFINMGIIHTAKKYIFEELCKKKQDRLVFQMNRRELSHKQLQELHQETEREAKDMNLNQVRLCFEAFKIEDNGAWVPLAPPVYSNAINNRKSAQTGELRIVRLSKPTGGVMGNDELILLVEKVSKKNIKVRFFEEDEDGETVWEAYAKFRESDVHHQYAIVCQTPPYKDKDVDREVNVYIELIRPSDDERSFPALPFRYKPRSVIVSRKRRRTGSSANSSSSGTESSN

Row | Sequence | binding signal [z-score]
40 | CCGATTAACATCAAAATTACCCCTGATGTTAATCGGGTCTTGATTCGCTTGACGCTGCTG | 5.24
41 | CCGATTAACATCAGAAAATCCCCTGATGTTAATCGGGTCTTGATTCGCTTGACGCTGCTG | 9.8
42 | CCGATTAACATCAGAGAATCCCCTGATGTTAATCGGGTCTTGATTCGCTTGACGCTGCTG | 8.56
43 | CCGATTAACATCAGGGGGCAATATGATGTTAATCGGGTCTTGATTCGCTTGACGCTGCTG | 2.2
44 | CCGATTAACATCAAGGGGTTCCCTGATGTTAATCGGGTCTTGATTCGCTTGACGCTGCTG | 9.46
45 | CCGATTAACATCAGGAAGCCCCCTGATGTTAATCGGGTCTTGATTCGCTTGACGCTGCTG | 7.8
46 | CCGATTAACATCAGGGGGTTTCATGATGTTAATCGGGTCTTGATTCGCTTGACGCTGCTG | 8.76
47 | CCGATTAACATCAGGGGAAACCCTGATGTTAATCGGGTCTTGATTCGCTTGACGCTGCTG | 10
48 | CCGATTAACATCATAATCCCCCATGATGTTAATCGGGTCTTGATTCGCTTGACGCTGCTG | 5.67
49 | CCGATTAACATCAGGGGGGATAATGATGTTAATCGGGTCTTGATTCGCTTGACGCTGCTG | 4.67
50 | CCGATTAACATCAGGGGTTTCTATGATGTTAATCGGGTCTTGATTCGCTTGACGCTGCTG | 5.29
51 | CCGATTAACATCAATTTCCCCCCTGATGTTAATCGGGTCTTGATTCGCTTGACGCTGCTG | 6.02
52 | CCGATTAACATCAGATACTCCCCTGATGTTAATCGGGTCTTGATTCGCTTGACGCTGCTG | 1.86
53 | CCGATTAACATCAATTTCCCCCATGATGTTAATCGGGTCTTGATTCGCTTGACGCTGCTG | 4.97
54 | CCGATTAACATCAGGGAAAACCCTGATGTTAATCGGGTCTTGATTCGCTTGACGCTGCTG | 9.01
55 | CCGATTAACATCAAAATGTCCCCTGATGTTAATCGGGTCTTGATTCGCTTGACGCTGCTG | 6.24
56 | CCGATTAACATCACCGTTTCCCCTGATGTTAATCGGGTCTTGATTCGCTTGACGCTGCTG | 2.77
57 | CCGATTAACATCAGGGGAACAAATGATGTTAATCGGGTCTTGATTCGCTTGACGCTGCTG | 3.13
58 | CCGATTAACATCAAGGGGGTATCTGATGTTAATCGGGTCTTGATTCGCTTGACGCTGCTG | 3.38
59 | CCGATTAACATCAGAAATTCCCCTGATGTTAATCGGGTCTTGATTCGCTTGACGCTGCTG | 8.87

Row | Sequence | binding signal [z-score]
60 | CCGATTAACATCAAGGGAATTTCTGATGTTAATCGGGTCTTGATTCGCTTGACGCTGCTG | 5.45
61 | CCGATTAACATCAGGGGAATACCTGATGTTAATCGGGTCTTGATTCGCTTGACGCTGCTG | 9.67
62 | CCGATTAACATCAAATTTCCCCCTGATGTTAATCGGGTCTTGATTCGCTTGACGCTGCTG | 7.24
63 | CCGATTAACATCAAAACTCCCCCTGATGTTAATCGGGTCTTGATTCGCTTGACGCTGCTG | 8.02
64 | CCGATTAACATCAGAATCCCCCCTGATGTTAATCGGGTCTTGATTCGCTTGACGCTGCTG | 8.81
65 | CCGATTAACATCAGGGGAGGTAATGATGTTAATCGGGTCTTGATTCGCTTGACGCTGCTG | 1.22
66 | CCGATTAACATCAGGGGGGTTTATGATGTTAATCGGGTCTTGATTCGCTTGACGCTGCTG | 8.97
67 | CCGATTAACATCAAAAATCCCACTGATGTTAATCGGGTCTTGATTCGCTTGACGCTGCTG | 7.7
68 | CCGATTAACATCAACGAATCCCCTGATGTTAATCGGGTCTTGATTCGCTTGACGCTGCTG | 4.84
69 | CCGATTAACATCAAGCAATCCCCTGATGTTAATCGGGTCTTGATTCGCTTGACGCTGCTG | 5.11
70 | CCGATTAACATCAAGGGTATTCCTGATGTTAATCGGGTCTTGATTCGCTTGACGCTGCTG | 7.04
71 | CCGATTAACATCAGGGGAAAAGATGATGTTAATCGGGTCTTGATTCGCTTGACGCTGCTG | 1.82
72 | CCGATTAACATCAGGGGAATGCATGATGTTAATCGGGTCTTGATTCGCTTGACGCTGCTG | 3.2
73 | CCGATTAACATCAGGGAAATCCATGATGTTAATCGGGTCTTGATTCGCTTGACGCTGCTG | 5.65
74 | CCGATTAACATCAGATTTACCCCTGATGTTAATCGGGTCTTGATTCGCTTGACGCTGCTG | 2.13
75 | CCGATTAACATCACCGTTCCCCCTGATGTTAATCGGGTCTTGATTCGCTTGACGCTGCTG | 2.76
76 | CCGATTAACATCAGAATTTCCCATGATGTTAATCGGGTCTTGATTCGCTTGACGCTGCTG | 3.42
77 | CCGATTAACATCAGGGGATTACCTGATGTTAATCGGGTCTTGATTCGCTTGACGCTGCTG | 9.7
78 | CCGATTAACATCAGGGGAAGATATGATGTTAATCGGGTCTTGATTCGCTTGACGCTGCTG | 4.01

From article PMC5700166
